Data as given in the supplement of paper PMC8975748.
Where a name gives a salt, the structure may show the parent alone.

Tested on: Saccharomyces cerevisiae BY4741 SeMeCo community
Assay: z-score of subpopulation abundance vs DMSO median, subpopulation auxotrophic for HUM; higher = larger share of this subpopulation than in DMSO controls
Settings: 10 µM; 24 h; SM minimal medium; subpopulation (auxotrophy): HUM
Experimental: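 Fluorescent four-plasmid SeMeCo (self-establishing metabolically cooperating S. cerevisiae BY4741 community; plasmids pH-mRuby2, pL-mWasabi, pU-eCFP, pM-TagRFP657) was grown 24 h in minimal SM medium with each Selleck FDA-approved drug at 10 µM in 384-well plates. Cells were fixed and imaged by high-content confocal microscopy. For each auxotrophic subpopulation (and the prototroph), a z-score gives the deviation from the DMSO vehicle-control population median.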

Row | SMILES | z-score of subpopulation abundance
1 | Oc1c(I)cc(Cl)c2cccnc12 [Clioquinol] | 16.6
2 | Cc1cc(CC(C)CC(C)(C)C)n(O)c(=O)c1 (stereo not given) [Piroctone Olamine] | 30.2
3 | CC1CCc2cc(F)cc3c(=O)c(C(=O)O)cn1c23 (stereo not given) [Flumequine] | -0.88
4 | COc1ccc(C(=O)NCc2ccc(OCCN(C)C)cc2)cc1OC [Itopride hydrochloride] | 0.81
5 | Cc1c(-c2ccc(O)cc2)n(Cc2ccc(OCCN3CCCCCC3)cc2)c2ccc(O)cc12 [Bazedoxifene Acetate] | -0.26
6 | CCCCCCCCCCCC(=O)O [Lauric Acid] | -0.04
7 | COc1ccc2cc3[n+](cc2c1OC)CCc1cc2c(cc1-3)OCO2 [Berberine Sulfate] | 0.71
8 | CC1(C)S[C@@H]2[C@H](NC(=O)COc3ccccc3)C(=O)N2[C@H]1C(=O)O [Penicillin V potassium salt] | -0.23
9 | CC1(C)S[C@@H]2[C@H](NC(=O)[C@H](N)c3ccc(O)cc3)C(=O)N2[C@H]1C(=O)O [Amoxicillin] | 0.4
10 | CCN(CC)CCNC(=O)c1cc(Cl)c(N)cc1OC [Metoclopramide] | 0.35
11 | CC[C@H](C)C(=O)O[C@H]1C[C@H](O)C=C2C=C[C@H](C)[C@H](CC[C@@H](O)C[C@@H](O)CC(=O)O)[C@H]21 [Pravastatin sodium] | -0.32
12 | CC1=C(C(=O)O)N2C(=O)[C@@H](NC(=O)[C@H](N)c3ccccc3)[C@H]2SC1 [Cephalexin] | 0.41
13 | CC(Cc1ccc(O)c(O)c1)C(C)Cc1ccc(O)c(O)c1 (stereo not given) [Nordihydroguaiaretic acid (NDGA)] | -0.77
14 | O=C(O)CCC(=O)OC[C@@H](NC(=O)C(Cl)Cl)[C@H](O)c1ccc([N+](=O)[O-])cc1 [Chloramphenicol sodium succinate] | 0.13
15 | CO/N=C(\C(=O)N[C@@H]1C(=O)N2C(C(=O)OC(C)OC(C)=O)=C(COC(N)=O)CS[C@H]12)c1ccco1 (stereo not given in full) [Cefuroxime axetil] | 0.05
16 | O=c1[nH]cnc2c1ncn2[C@@H]1O[C@H](CO)[C@@H](O)[C@H]1O [Isoprinosine] | -0.24
17 | CCCCCc1ccc(C)cc1O [Amylmetacresol] | -0.2
18 | C[C@@H](NCCCc1cccc(C(F)(F)F)c1)c1cccc2ccccc12 [Cinacalcet HCl] | -0.21
19 | CCC[C@@H]1C[C@@H](C(=O)N[C@@H]([C@H]2O[C@H](SC)[C@H](OP(=O)(O)O)[C@@H](O)[C@H]2O)[C@H](C)Cl)N(C)C1 [Clindamycin Phosphate] | 0.81
20 | COc1ccc(C[C@H](N)C(=O)N[C@H]2[C@@H](O)[C@H](n3cnc4c(N(C)C)ncnc43)O[C@@H]2CO)cc1 [Puromycin 2HCl] | 0.39

Row | SMILES | z-score of subpopulation abundance
21 | CC[C@H]1OC(=O)[C@H](C)[C@@H](O[C@H]2C[C@@](C)(OC)[C@@H](O)[C@H](C)O2)[C@H](C)[C@@H](O[C@@H]2O[C@H](C)C[C@H](N(C)C)[C@H]2O)[C@](C)(O)C[C@@H](C)[C@@H]2N[C@@H](COCCOC)O[C@H]([C@H]2C)[C@]1(C)O [Dirithromycin] | -0.1
22 | CC(C[N+](C)(C)C)OC(N)=O (stereo not given) [Bethanechol chloride] | -0.33
23 | CCOC(=O)C1=C(COCCN)NC(C)=C(C(=O)OC)[C@@H]1c1ccccc1Cl [Levamlodipine] | -5.45
24 | NC[C@H]1O[C@H](O[C@H]2[C@H](O)[C@@H](O[C@H]3O[C@H](CO)[C@@H](O)[C@H](N)[C@H]3O)[C@H](N)C[C@@H]2N)[C@H](O)[C@@H](O)[C@@H]1O [Kanamycin sulfate] | 0.21
25 | CCCCCCCCN=C(N)NC(N)=NCc1ccc(Cl)c(Cl)c1 [Olanexidine Hydrochloride semihydrate] | 34.7
26 | NC[C@@H]1O[C@H](O[C@H]2[C@@H](O)[C@H](O[C@@H]3[C@@H](O)[C@H](N)C[C@H](N)[C@H]3O[C@H]3O[C@H](CN)[C@@H](O)[C@H](O)[C@H]3N)O[C@@H]2CO)[C@H](N)[C@@H](O)[C@@H]1O [Neomycin sulfate] | -1.64
27 | OCCN1CCN(CCCN2c3ccccc3Sc3ccc(C(F)(F)F)cc32)CC1 [Fluphenazine dihydrochloride] | -0.44
28 | C(=C\c1ccccc1)/CN1CCN(C(c2ccccc2)c2ccccc2)CC1 [Cinnarizine] | 1.64
29 | COc1c(N2CCNC(C)C2)c(F)cc2c(=O)c(C(=O)O)cn(C3CC3)c12 (stereo not given) [Gatifloxacin] | 0.51
30 | CO/N=C(\C(=O)N[C@@H]1C(=O)N2C(C(=O)[O-])=C(C[N+]3(C)CCCC3)CS[C@H]12)c1csc(N)n1 [Cefepime Dihydrochloride Monohydrate] | 0.6
31 | Cc1ccc2c(Cl)cc(Cl)c(O)c2n1 [Chlorquinaldol] | 15.8
32 | CC[C@@]1(O)C(=O)OCc2c1cc1n(c2=O)Cc2cc3c(CN(C)C)c(O)ccc3nc2-1 [Topotecan HCl] | -0.98
33 | CNCC[C@H](Oc1cccc2ccccc12)c1cccs1 [Duloxetine] | 0.24
34 | CCC(C)n1ncn(-c2ccc(N3CCN(c4ccc(OCC5COC(Cn6cncn6)(c6ccc(Cl)cc6Cl)O5)cc4)CC3)cc2)c1=O (stereo not given) [Itraconazole] | 9.21
35 | N[C@@H](CCC(=O)O)C(=O)O [(S)-Glutamic acid] | -0.56
36 | CCOC(=O)C1=C[C@@H](OC(CC)CC)[C@H](NC(C)=O)[C@@H](N)C1 [Oseltamivir Phosphate] | -1.09
37 | Nc1ccc2cc3ccc(N)cc3nc2c1 [Proflavine] | -4.57
38 | O=C(O)C[C@H](O)C[C@H](O)/C=C/c1c(C2CC2)nc2ccccc2c1-c1ccc(F)cc1 [Pitavastatin Calcium] | 3.37
39 | CO[C@@H]1[C@H](OC(=O)/C=C/C=C/C=C/C=C/C(=O)O)CC[C@]2(CO2)[C@H]1[C@@]1(C)O[C@@H]1CC=C(C)C [Fumagillin] | 0.96
40 | CN(C)CCc1c[nH]c2ccc(CS(=O)(=O)N3CCCC3)cc12 [Almotriptan Malate] | -0.91
